# TRPM1 prom inh: MITF TRPM1 promoter inhibition in SK-MEL-5 cells. 330,000 compounds, 0.83% hits. SK-MEL-5 TRPM1 promoter luciferase, 24 h. inhibition, % at 12.5 µM;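 active = mean inhibition across replicates of 60% or more, whatever share of single replicates reaches that level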
# CF NFkB block: cystic fibrosis NF-kB activation inhibition. KKLEB NF-kB-GFP reporter, PAF-induced, GFP fluorescence overnight. inhibition, % at 5 µM. 360,000 compounds, 0.86% hits;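 active = at least 50% inhibition at 5 µM, scaled per plate between neutral and stimulator controls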;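 also: PAF is a Pseudomonas aeruginosa culture filtrate used as stimulus; plate controls were PAF-stimulated DMSO wells for no effect and unstimulated DMSO wells for full effect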
# Peg3 prom inh: Peg3 promoter activity inhibition | HeLa PEG-Prom luciferase reporter, luminescence, overnight | inhibition, % at 20 µM | 360,000 compounds, 1.7% hits | AID 588405;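 active = inhibition of at least 50% at 20 µM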
# HIF-2a inh: inhibitors of HIF-2a | 786-0 RCC cells HIF-2a reporter, luciferase luminescence, overnight | inhibition, % at 18.8 µM | 360,000 compounds, 0.72% hits;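 active = inhibition of the luminescence signal of 40% or more relative to plate controls, in a single-dose primary screen at 18.75 µM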
# Shn3 inh set2: Schnurri-3 reporter inhibition in Clone20 osteoblasts; 360,000 compounds, 0.52% hits; inhibition, % at 12.5 µM; Clone20 osteoblast Shn3 3'UTR firefly luciferase, 24 h;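 active = mean inhibition of at least 75% with every replicate also reaching 75%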;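 also: 0% = median of neutral control wells and 100% = pilot-screen positive control compound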
# KKLEB tox: CF airway cell cytotoxicity counter-screen. AID 602141. KKLEB CF airway cells viability, ATPlite luminescence, overnight; active compounds read low; cells stimulated with P. aeruginosa culture filtrate. activity change (cytotoxicity), % at 5 µM. 360,000 compounds, 0.36% hits;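 active = corrected activity change at or below -50% at 5 µM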
# CF NFkB conf: CF NF-kB inhibition confirmation, single concentration. shares compounds with CF NFkB block. AID 602472. KKLEB CF airway cells, PAF-induced NF-kB-GFP fluorescence, overnight. 1,300 compounds, 64% hits. inhibition, % at 5 µM; in the data active = inhibition above about 40%;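 also: stimulus PAF is a Pseudomonas aeruginosa filtrate and not platelet activating factor; plate controls were DMSO wells with stimulus for no effect and unstimulated DMSO wells for full effect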
# An asterisk follows results filed as active; x = no result given; ! = not active in a repeat. Only some compounds are listed: those with a hit (about 2.7% of all), similar ones and a draw of the others.
SMILES,TRPM1 prom inh,CF NFkB block,Peg3 prom inh,HIF-2a inh,Shn3 inh set2,KKLEB tox,CF NFkB conf
Cc1onc(-c2ccccc2)c1C(=O)N1CCCSC1=Nc1ccccc1,0.4,55.9*!,4.7,10.2,-17.0,2.3,-17.0
COc1cccc(/C=N/NC(=O)c2cccc([N+](=O)[O-])c2)c1OS(=O)(=O)c1ccccc1,10.7,3.7,24.5,7.3,13.7,-5.6,x
O=C(c1c[nH]c2ccccc12)C(Cl)c1ccccc1 (stereo unspecified),13.2,63.2*,10.4,-29.8,16.6,-32.6,42.1*
CC(C(=O)NC1CCCC1)n1c(C2CCCC2)nc2ccccc21 (stereo unspecified),x,x,x,-1.2,x,x,x
CCC[n+]1c(C)sc2c3c(ccc21)CCCC3,67.4*,58.5*,31.6,5.8,92.1*,-23.0,20.0
CCCN1CCC(C)(C(=O)Nc2cccc(OC(C)C)c2)C1 (stereo unspecified),x,-19.7,0.8,8.4,-19.9,6.9,x
COc1cccc(C(=O)Nn2c(-c3cccs3)nc3ccccc3c2=O)c1OC,16.9,-10.0,21.9,11.1,-11.2,-19.5,x
COc1cccc2sc(N3CCN(c4nc5ccccc5s4)CC3)nc12,24.0,56.5*,16.2,0.2,61.5,-34.5,28.8
O=C1c2ccccc2C2=Nc3ccccc3SC(c3ccc(Cl)cc3)C12 (stereo unspecified),-7.9,5.3,14.9,22.8,-4.0,-0.1,x
COc1ccccc1Cn1c(=O)c2ccccc2n2c(Sc3ncnc4sccc34)nnc12,19.0,72.1*,26.4,23.8,57.6,-30.9,48.1*
CCC(=O)Nc1nc(C)c(-c2csc(Nc3cccc(O)c3)n2)s1,11.4,61.6*,-58.6,-50.0,38.4,-3.9,86.9*
Cn1nc(C(=O)Nc2nc(-c3ccccn3)cs2)c2ccccc2c1=O,8.7,-3.5,11.3,-15.7,51.2,-6.5,x
O=C(NCc1ccccc1)C1Cc2c(-c3ccc(Cl)cc3)ccnc2O1 (stereo unspecified),x,34.6,-4.4,16.3,4.6,-27.5,x
Fc1ccc(Nc2ccnc(Nc3ccc(F)cc3)n2)cc1,-71.2,57.6*,-195.2,-274.5,-32.8,-16.9,56.1*
NC(c1csc(Nc2ccc(C(=O)NCCCO)cn2)n1)c1ccccc1Cl (stereo unspecified),x,-46.3,-10.5,16.7,-1.9,8.1,x
COc1ccc(NC(=O)c2ccc([N+](=O)[O-])o2)cc1,28.1,50.9*,42.6,-4.2,9.1,-11.2,34.2
CC(=O)c1sc(NC(=O)CCS(=O)(=O)c2ccc(Cl)cc2)nc1C,-11.4,55.5*,35.1,-7.6,-21.0,4.0,40.1*
O=S(=O)(Nc1ccc(Br)cc1)c1cccc2nonc12,-1.8,-4.8,18.7,18.9,9.0,-17.2,x
O=c1c(-c2c(O)cc(O)c3c2O[C@H](c2ccc(O)cc2)CC3)c(-c2ccc(O)cc2)oc2cc(O)cc(O)c12,-15.3,75.4*,46.8,2.1,-30.3,-0.1,101.4*
Cc1cc(N2CCOCC2)c2c(N)c(Br)cc(C)c2n1,0.2,65.8*,13.2,22.3,9.8,-5.5,96.7*
O=C(c1cccc(NS(=O)(=O)c2ccc(F)c(F)c2)c1)N1CCN(C(c2ccccc2)c2ccccc2)CC1,3.3,50.0*,22.4,17.7,24.9,2.3,-4.1
c1ccc(COc2ccccc2CNC2CCCC2)cc1,-3.4,-9.3,-8.5,3.6,17.5,9.0,x
O=C(OC1CC2CC1[C@H]1CCCCN1C2=O)N1CCCCC1 (stereo partly specified),x,x,x,3.9,x,x,x
C=CCn1cnc2c(c1=O)c1nc3ccccc3nc1n2/N=C/c1cc(OC)c(OC)c(OC)c1,8.6,50.9*,1.3,-57.2,65.8,11.2,116.6*
Cc1ccc2nc(C(F)(F)F)c(C#N)c(N)c2c1,26.0,83.2*,100.8*,-31.0,-22.0,-11.8,99.6*
SMILES,TRPM1 prom inh,CF NFkB block,Peg3 prom inh,HIF-2a inh,Shn3 inh set2,KKLEB tox,CF NFkB conf
O=C(NCCCN1CCOCC1)c1ccc(/C=C2\Oc3ccccc3N(Cc3ccccc3F)C2=O)cc1,-20.4,19.6,11.0,1.7,-18.0,0.0,x
COc1cccc(CNC(=O)CN2CCC(c3nc4ccc(C)cc4[nH]3)CC2)c1,-1.3,56.4*,5.4,18.9,3.1,-12.8,9.9
c1csc(Cc2nn3c(-c4ccncc4)nnc3s2)c1,-13.4,50.3*,-4.6,18.0,5.8,4.8,48.7*
CCN1CCN(C(=O)c2cnn3c(C(F)F)cc(-c4ccc(C)cc4)nc23)CC1,10.0,-12.3,7.6,9.2,7.0,0.7,x
COc1cc(C(O)c2nc(-c3cccc(C(F)(F)F)c3)cs2)ccc1F (stereo unspecified),x,-9.5,16.1,-9.5,6.1,1.7,x
C[C@@H]1C[C@H]2[C@@H]3CCC4=CC(=O)C=C[C@]4(C)[C@@]3(F)[C@@H](O)C[C@]2(C)[C@@]1(O)C(=O)CO,-26.6,70.6*,-7.3,34.6,6.8,13.2,21.4
CCOc1ccccc1NC(=O)c1ccc(C(=O)Nc2ccccc2OCC)nc1,5.9,3.5,11.9,10.1,23.3,2.1,x
CN(C(=O)COc1ccccc1C(=O)NCCOc1ccccc1)c1ccccc1,27.5,56.9*,106.3*,-10.4,93.7*,-25.6,23.2
Cc1ccc(C(NC(=O)C2CCN(Cc3ccc(Oc4ccccc4)cc3)CC2)c2ccccn2)cc1 (stereo unspecified),x,-3.9,29.9,-12.1,1.9,-4.3,x
NC(c1csc(Nc2ccccn2)n1)C1CCCCC1 (stereo unspecified),x,9.2,-77.1,-15.2,0.6,-9.4,x
Cc1ccnc(NC(=O)CSc2cc(=O)n(C)c3ccccc23)c1,-1.9,88.0*,69.7*,-263.9,8.6,-25.5,52.3*
c1cc(-c2nnc3sc(C4CCCCC4)nn23)ccn1,-12.3,50.6*,6.3,19.2,-2.5,-16.1,63.6*
Cc1ccc(S(=O)(=O)N2CCC(=O)N([C@H](COCc3ccc(Cl)cc3)C(C)C)CC2)cc1,x,x,x,-11.0,x,x,x
O=C(Nc1ccc(Cl)cc1)Nc1nnc(SCc2ccc(Cl)cc2)s1,-2.5,28.3,10.4,8.8,-4.2,-5.3,x
Nc1ccn([C@@H]2O[C@H](CNCc3cccc(OC4CCCC4)c3)[C@@H](O)[C@H]2O)c(=O)n1,x,-21.1,8.9,7.7,-19.1,9.3,x
CCn1c2ccccc2c2cc(NC(=O)COC(=O)c3ccc(O)cc3)ccc21,10.1,-20.4,-7.6,-3.1,-24.0,11.8,x
O=[N+]([O-])c1ccc(Sc2cccc3cccnc23)cc1,-3.3,-6.0,-104.4,-183.8,-11.7,-12.4,x
NC(=O)c1nsc(C(=O)N(c2ccccc2)C(C(=O)NCc2ccc(F)cc2)c2ccc(O)cc2)c1N (stereo unspecified),10.3,52.0*,55.1*,20.4,5.0,-9.6,74.3*
COc1ccc(CCNC(=O)c2ccc(-c3cccc([N+](=O)[O-])c3)o2)cc1OC,-4.3,-20.8,15.0,-19.2,-11.9,-14.0,x
CC1CCN(Cc2c(C(=O)N/N=C/c3ccc(C(C)(C)C)cc3)nnn2-c2nonc2N)CC1,22.9,52.9*,106.1*,23.5,56.9,-41.0,62.5*

# Screens from PubChem.
